# Laboratory results reported in the antibiotic and cytotoxicity screens of Wong et al. (2023).
# Out of some 39,000 compounds screened, about 500 (1.3%) were called active. Many of the other results were omitted from the sample, so actives are more common in it than they were.
# Tested on: S. aureus RN4220
# Assay: growth inhibition call (relative growth <= 0.2)
# Conditions: 50 µM
row,SMILES,growth inhibition call
1,C[C@@H]1CN([C@H](C)CO)C(=O)c2cc(NC(=O)Nc3cccc4ccccc34)ccc2O[C@@H]1CN(C)Cc1ccccc1,inactive
2,CNC1C(O)C(OC2C(N)CC(N)C(OC3OC(CN)=CCC3N)C2O)OCC1(C)O.O=S(=O)(O)O (centres undefined),active
3,O=C(CCCCCCC(=O)Nc1ccccc1)NO,inactive
4,CCn1cc(C(=O)O)c(=O)c2cc(F)c(N3CCNC(C)C3)c(F)c21.Cl (centres undefined),active
5,O=C(CO)N1C[C@H]2C[C@@H]1C[C@@H]2Oc1cccnc1,inactive
6,COc1ccc(-n2nc(CCC(=O)N(C)O)cc2-c2ccc(Cl)cc2)cc1,inactive
7,O=C(CN1CCOCC1)N[C@H]1CC[C@H](CCNS(=O)(=O)c2ccccc2F)O[C@H]1CO,inactive
8,C#CCOc1ccc(-c2c(C(=O)NC3CCCCC3)oc(OC)c2S(=O)(=O)c2ccc(Cl)cc2)cc1,inactive
9,C=CC1=C(C(=O)O)N2C(=O)[C@@H](NC(=O)/C(=N\OCC(=O)O)c3csc(N)n3)[C@H]2SC1,active
10,COc1ccc(CN(C)C[C@@H]2OCCCC[C@H](C)Oc3ccc(NC(=O)CCC(F)(F)F)cc3C(=O)N([C@H](C)CO)C[C@H]2C)cc1,inactive
11,O=C(Nc1nc(OCCN2CCCC2=O)cnc1-c1cc(Cl)cc(Cl)c1)c1cc2ccccc2s1,inactive
12,NNC(=O)[C@@H]1C(c2ccccc2)[C@H]1C(=O)NN (some centres undefined),inactive
13,O=c1[nH]c(=O)n(C2CC(O)C(CO)O2)cc1I (centres undefined),inactive
14,CC(C)NC(=O)N(C)C[C@H]1OCCCC[C@H](C)Oc2ccc(NC(=O)Nc3ccccc3)cc2C(=O)N([C@@H](C)CO)C[C@H]1C,inactive
15,CCn1cc(C(=O)O)c(=O)c2cc(F)c(N3CCN(C)CC3)cc21.CS(=O)(=O)O,active
16,Cc1cc(OCCCS(C)(=O)=O)cc(C)c1-c1cccc(COc2ccc3c(c2)OC[C@H]3CC(=O)O)c1,active
17,O=P(O)(O)CN(CCN(CP(=O)(O)O)CP(=O)(O)O)CP(=O)(O)O,inactive
18,COC(=O)c1cc(=O)nc2n1[C@H]1O[C@H](CO)[C@H](O)[C@H]1O2,inactive
19,Cc1ccc(S(=O)(=O)Nc2ccc3c(c2)C(=O)N([C@@H](C)CO)C[C@@H](C)[C@@H](CN(C)C(=O)Nc2ccc(F)cc2)OCCCC[C@H](C)O3)cc1,inactive
20,C[C@@H]1CCCCO[C@H](CN(C)S(=O)(=O)c2cn(C)cn2)[C@H](C)CN([C@@H](C)CO)C(=O)c2cc(NS(=O)(=O)c3ccc(F)cc3)ccc2O1,inactive
21,CC(=O)OC1(C(C)=O)CCC2C3CC(C)C4=CC(=O)CCC4(C)C3CCC21C (centres undefined),inactive
22,O=C(C[C@@H]1CC[C@H]2NC[C@H](O)COC[C@@H]2O1)NCCN1CCCCC1,inactive

row,SMILES,growth inhibition call
1,C[C@H]1O[C@@H](OC[C@H]2O[C@@H](OC[C@]3(C)[C@H]4CC[C@@]5(C)[C@H](CC[C@H]6C7=CC(C)(C)CC[C@]7(C(=O)O)CC[C@@]65C)[C@@]4(C)CC[C@@H]3O)[C@@H](O)[C@@H](O)[C@@H]2O)[C@@H](O)[C@@H](O)[C@@H]1O,inactive
2,COc1ccc(S(=O)(=O)Nc2ccc3c(c2)CC(=O)N([C@@H](C)CO)C[C@@H](C)[C@@H](CN(C)C(=O)NC(C)C)O3)cc1,inactive
3,CCC(=C/[C@H](C)C/C=C/C(C)=C/[C@@H](C)C(=O)[C@@H](C)[C@H](O)[C@@H](C)C/C(C)=C/C(=O)O)/C=C/[C@@H]1OC(=O)C=C[C@@H]1C,active
4,CCOC(=O)CCC(=O)O[C@H]1[C@H](O[C@@H]2[C@@H](C)[C@H](O[C@H]3C[C@@](C)(OC)[C@@H](O)[C@H](C)O3)[C@@H](C)C(=O)O[C@H](CC)[C@@](C)(O)[C@H](O)[C@@H](C)C(=O)[C@H](C)C[C@@]2(C)O)O[C@H](C)C[C@@H]1N(C)C,active
5,CC(C)NC(=O)N(C)C[C@@H]1Oc2ccc(NC(=O)C3CCCCC3)cc2CC(=O)N([C@H](C)CO)C[C@H]1C,inactive
6,CC(C)[C@@H](O)C[C@@H](C)O[C@@H]1O[C@H](CO[C@@H]2OC[C@](O)(CO)[C@H]2O)[C@@H](O)[C@H](O)[C@H]1O,inactive
7,O=C1OC(c2ccc(O)cc2)(c2ccc(O)cc2)c2ccccc21,inactive
8,COc1ccc(NC(=O)Nc2ccc3c(c2)C(=O)N([C@@H](C)CO)C[C@H](C)[C@H](CN(C)C(=O)c2ccccc2)OCCCC[C@@H](C)O3)cc1,inactive
9,COc1cccc(CNC(=O)C[C@@H]2C=C[C@@H](NC(=O)C3CCOCC3)[C@H](CO)O2)c1,inactive
10,Cc1ccc(S(=O)(=O)N(C)C[C@@H]2Oc3ccc(NS(=O)(=O)c4ccc(F)cc4)cc3CC(=O)N([C@H](C)CO)C[C@@H]2C)cc1,inactive
11,CS(=O)(=O)c1ccc(C(O)C(CF)NC(=O)C(Cl)Cl)cc1 (centres undefined),active
12,Cc1noc(C)c1NC(=O)Nc1ccc2c(c1)C(=O)N([C@H](C)CO)C[C@@H](C)[C@H](CN(C)S(=O)(=O)c1ccccc1)OCCCC[C@H](C)O2,inactive
13,C[C@@H]1CCCCO[C@@H](CN(C)S(=O)(=O)c2ccc(Cl)cc2)[C@@H](C)CN([C@H](C)CO)C(=O)c2cc(NC(=O)Nc3ccc(C(F)(F)F)cc3)ccc2O1,inactive
14,CC(=O)C1CCC2C3CC=C4CC(OC(=O)CCC(=O)O)CCC4(C)C3CCC12C (centres undefined),inactive
15,C[C@@H]1CN([C@@H](C)CO)C(=O)c2cc(NC(=O)Nc3ccc4c(c3)OCO4)ccc2O[C@@H](C)CCCCO[C@@H]1CN(C)C(=O)C1CCCCC1,inactive
16,CC1(C)S[C@@H]2[C@H](NC(=O)C3(N)CCCCC3)C(=O)N2[C@H]1C(=O)O,active
17,COC1=C2C[C@H](C)C[C@H](OC)[C@@H](O)[C@H](C)/C=C(\C)[C@H](OC(N)=O)[C@H](OC)/C=C/C=C(\C)C(=O)NC(=CC1=O)C2=O,inactive
18,O=c1[nH]c(=O)n([C@@H]2C[C@@H](O)[C@@H](CO)O2)cc1F,active
19,CCCCCCCCCCCCCCCC(=O)OC1C(SC)OC(C(NC(=O)C2CC(CCC)CN2C)C(C)Cl)C(O)C1O.Cl (centres undefined),inactive
20,Cc1noc(C)c1NC(=O)N(C)C[C@@H]1Oc2ccc(NC(=O)Nc3ccc(C(F)(F)F)cc3)cc2C(=O)N([C@H](C)CO)C[C@@H]1C,inactive
21,C=C1C[C@@]23CC[C@@H]4[C@@](C)(CCC[C@@]4(C)C(=O)OC)[C@H]2CC[C@@H]1C3,inactive
22,Cc1ccc(S(=O)(=O)N(C)C[C@@H]2Oc3ncc(C#CCC(C)C)cc3C(=O)N([C@@H](C)CO)C[C@H]2C)cc1,inactive
